# Assay results as given in PubChem BioAssay (NCATS).
# Results filed as inconclusive are left out. Values without a mark were called inactive. The source made the active and inactive calls. Calls come from the whole dose curve; as a rule, active = well fitted cell-killing curve with a large enough effect; inconclusive = small, poorly fitted or top-dose-only effect, or effect the other way; inactive = no such curve, though single readings can be large or run the other way.
# Experiments:
# [1] = Quantitative High-Throughput drug screen in 47 multiple myeloma cell lines against the NCATS MIPE library collection: OCIMY1_PLB cell viability assay (AID 1918979); note: nearly all actives have a fitted effect of over 35% in size;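 for viability: 100% = DMSO-only wells and 0% = cell-free media-only wells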
# Outline: (§1)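 500 cells/well; MIPE 4.0 drugs pin-transferred; 48 h, 37C, 5% CO2. CellTiter-Glo, 5 min RT, luminescence. Controls: DMSO 100%, media 0%.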
# [2] = Quantitative High-Throughput drug screen in 47 multiple myeloma cell lines against the NCATS MIPE library collection: MM1S_ATCC cell viability assay (AID 1918980); note: nearly all actives have a fitted effect of over 45% in size
# Outline: as §1
# [3] = Quantitative High-Throughput drug screen in 47 multiple myeloma cell lines against the NCATS MIPE library collection: LP1_DSMZ cell viability assay (AID 1918982); note: nearly all actives have a fitted effect of over 35% in size
# Outline: as §1
# [4] = Quantitative High-Throughput drug screen in 47 multiple myeloma cell lines against the NCATS MIPE library collection: L363_DSMZ cell viability assay (AID 1918984); note: nearly all actives have a fitted effect of over 40% in size
# Outline: as §1
# [5] = Quantitative High-Throughput drug screen in 47 multiple myeloma cell lines against the NCATS MIPE library collection: KMS34_JCRB cell viability assay (AID 1918985); note: nearly all actives have a fitted effect of over 40% in size
# Outline: as §1
# [6] = Quantitative High-Throughput drug screen in 47 multiple myeloma cell lines against the NCATS MIPE library collection: OCIMY7_PLB cell viability assay (AID 1918987); conditions: OCI-MY7 myeloma viability, CellTiter-Glo ATP, 48 h; viability (% of DMSO): at 45.8 µM (top of the series); note: nearly all actives have a fitted effect of over 65% in size
# Outline: as §1
# [7] = Quantitative High-Throughput drug screen in 47 multiple myeloma cell lines against the NCATS MIPE library collection: OPM1_PLB cell viability assay (AID 1918989); note: nearly all actives have a fitted effect of over 40% in size
# Outline: as §1
# [8] = Quantitative High-Throughput drug screen in 47 multiple myeloma cell lines against the NCATS MIPE library collection: XG6_PLB cell viability assay (AID 1919865); note: nearly all actives have a fitted effect of over 40% in size
# Outline: as §1
# [9] = Quantitative High-Throughput drug screen in 47 multiple myeloma cell lines against the NCATS MIPE library collection: XG1_PLB cell viability assay (AID 1919866); note: nearly all actives have a fitted effect of over 35% in size
# Outline: as §1
# [10] = Quantitative High-Throughput drug screen in 47 multiple myeloma cell lines against the NCATS MIPE library collection: PE2_PLB cell viability assay (AID 1919869); note: nearly all actives have a fitted effect of over 35% in size
# Outline: as §1
# [11] = Quantitative High-Throughput drug screen in 47 multiple myeloma cell lines against the NCATS MIPE library collection: PCM6_Riken cell viability assay (AID 1919870); note: nearly all actives have a fitted effect of over 30% in size
# Outline: as §1
# [12] = Quantitative High-Throughput drug screen in 47 multiple myeloma cell lines against the NCATS MIPE library collection: OPM2_DSMZ cell viability assay (AID 1919872); note: nearly all actives have a fitted effect of over 30% in size
# Outline: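 Primary qHTS used for cherry-picking: cells at 500/well, library compounds for 48 h (37C, 5% CO2), luminescent ATP assay.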
# [13] = Quantitative High-Throughput drug screen in 47 multiple myeloma cell lines against the NCATS MIPE library collection: MM1R_ATCC cell viability assay (AID 1918981); note: nearly all actives have a fitted effect of over 35% in size
# Outline: as §1
# [14] = Quantitative High-Throughput drug screen in 47 multiple myeloma cell lines against the NCATS MIPE library collection: KMS28PE_JCRB cell viability assay (AID 1918983); note: nearly all actives have a fitted effect of over 35% in size
# Outline: as §1
# [15] = Quantitative High-Throughput drug screen in 47 multiple myeloma cell lines against the NCATS MIPE library collection: OCIMY5_PLB cell viability assay (AID 1918988); note: nearly all actives have a fitted effect of over 65% in size
# Outline: as §1
# [16] = Quantitative High-Throughput drug screen in 47 multiple myeloma cell lines against the NCATS MIPE library collection: SKMM1_PLB cell viability assay (AID 1919863); conditions: SKMM1 myeloma viability, CellTiter-Glo ATP, 48 h; viability: stronger effect = lower value; note: nearly all actives have a fitted effect of over 35% in size
# Outline: as §1
# [17] = Quantitative High-Throughput drug screen in 47 multiple myeloma cell lines against the NCATS MIPE library collection: U266_ATCC cell viability assay (AID 1919864); note: nearly all actives have a fitted effect of over 35% in size;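 for viability (% of DMSO control): 0% = media-only wells without cells and 100% = DMSO-only wells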
# Outline: as §1
# [18] = Quantitative High-Throughput drug screen in 47 multiple myeloma cell lines against the NCATS MIPE library collection: UTMC2_PLB cell viability assay (AID 1919868); conditions: CellTiter-Glo ATP luminescence, 48 h; viability (% of DMSO control): at 45.8 µM (top of the series); note: nearly all actives have a fitted effect of over 55% in size;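 for viability (% of DMSO control): 100% = DMSO-only wells and 0% = media-only wells without cells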
# Outline: as §1
# [19] = Quantitative High-Throughput drug screen in 47 multiple myeloma cell lines against the NCATS MIPE library collection: RPMI8226_ATCC cell viability assay (AID 1919871); note: nearly all actives have a fitted effect of over 30% in size
# Outline: as §1
# [20] = Quantitative High-Throughput drug screen in 47 multiple myeloma cell lines against the NCATS MIPE library collection: VP6_DJ cell viability assay (AID 1919867); note: nearly all actives have a fitted effect of over 40% in size
# Outline: as §1
# Potency is the fitted concentration of half-maximal effect.
smiles,measurement,setting,value
OCC(O)C(O)C(O)CO (configuration not stated),Potency,[1],inactive
same,Potency,[2],inactive
same,Potency,[3],inactive
same,Potency,[4],inactive
same,Potency,[5],inactive
same,Potency,[6],inactive
same,Potency,[7],inactive
same,Potency,[8],inactive
same,Potency,[9],inactive
same,Potency,[10],inactive
same,Potency,[11],inactive
same,Potency,[12],inactive
CC(C)NC[C@@H](C(=O)N1CCN(c2ncnc3c2[C@H](C)C[C@H]3O)CC1)c1ccc(Cl)cc1,Potency,[1],16.6 µM (active)
same,Potency,[2],0.0469 µM (active)
same,Potency,[13],0.105 µM (active)
same,Potency,[14],1.48 µM (active)
same,Potency,[4],0.0372 µM (active)
same,Potency,[15],1.66 µM (active)
same,Potency,[7],0.372 µM (active)
same,Potency,[16],10.5 µM (active)
same,Potency,[17],18.7 µM (active)
same,Potency,[9],1.87 µM (active)
same,Potency,[18],0.105 µM (active)
same,Potency,[11],1.32 µM (active)
same,Potency,[19],11.8 µM (active)
same,Potency,[12],18.7 µM (active)
COc1ccc(C(C)=O)c(O)c1,Potency,[1],inactive
same,Potency,[2],4.69 µM (active)
same,Potency,[3],inactive
same,Potency,[14],inactive
same,Potency,[15],inactive
same,Potency,[7],inactive
same,Potency,[8],18.7 µM (active)
same,Potency,[10],inactive
same,Potency,[11],inactive
same,Potency,[19],inactive
same,Potency,[12],inactive
NC(=NCCCCCCN=C(N)N=C(N)Nc1ccc(Cl)cc1)N=C(N)Nc1ccc(Cl)cc1,Potency,[1],11.8 µM (active)
same,Potency,[2],2.09 µM (active)
same,Potency,[3],11.8 µM (active)
same,Potency,[14],16.6 µM (active)
same,Potency,[4],8.33 µM (active)
same,Potency,[5],11.8 µM (active)
same,Potency,[6],2.96 µM (active)
same,Potency,[15],8.33 µM (active)
same,Potency,[7],2.64 µM (active)
same,Potency,[16],11.8 µM (active)
same,Potency,[8],2.35 µM (active)
same,Potency,[9],2.64 µM (active)
same,Potency,[20],2.35 µM (active)
same,Potency,[18],5.26 µM (active)
same,Potency,[10],6.62 µM (active)
same,Potency,[11],2.64 µM (active)
same,Potency,[19],16.6 µM (active)
same,Potency,[12],14.8 µM (active)
CN(CC(=O)N(Cc1ccc(C2CCCCC2)cc1)c1ccc(C(=O)O)c(O)c1)S(=O)(=O)c1c(F)c(F)c(F)c(F)c1F,Potency,[1],33.2 µM (active)
same,Potency,[2],7.43 µM (active)
same,Potency,[3],20.9 µM (active)
same,Potency,[14],29.6 µM (active)
same,Potency,[4],9.35 µM (active)
same,Potency,[5],20.9 µM (active)
same,Potency,[6],8.33 µM (active)
same,Potency,[15],18.7 µM (active)
same,Potency,[17],13.2 µM (active)
same,Potency,[9],4.69 µM (active)
same,Potency,[20],8.33 µM (active)
same,viability (% of DMSO control),[18],77% (active)
same,Potency,[10],3.32 µM (active)
same,Potency,[11],6.62 µM (active)
same,Potency,[19],23.5 µM (active)
Oc1cc(-c2nc(-c3ccccc3)[nH]c2-c2ccncc2)ccc1Cl,Potency,[1],10.5 µM (active)
same,Potency,[2],4.69 µM (active)
same,Potency,[13],14.8 µM (active)
same,Potency,[14],20.9 µM (active)
same,Potency,[4],0.332 µM (active)
same,Potency,[5],16.6 µM (active)
same,Potency,[15],18.7 µM (active)
same,Potency,[7],14.8 µM (active)
same,Potency,[16],16.6 µM (active)
same,Potency,[17],16.6 µM (active)
same,Potency,[8],2.35 µM (active)
same,Potency,[9],2.35 µM (active)
same,Potency,[20],3.72 µM (active)
same,Potency,[18],7.43 µM (active)
same,Potency,[10],5.26 µM (active)
same,Potency,[11],2.96 µM (active)
same,Potency,[19],16.6 µM (active)
CN(C)c1ccc(C(=O)NCCCCCCC(=O)NO)cc1,Potency,[1],1.87 µM (active)
same,Potency,[2],0.833 µM (active)
same,Potency,[13],0.59 µM (active)
same,Potency,[14],0.935 µM (active)
same,Potency,[4],0.0833 µM (active)
same,Potency,[15],0.469 µM (active)
same,Potency,[7],0.296 µM (active)
same,Potency,[16],1.48 µM (active)
same,Potency,[17],1.18 µM (active)
same,Potency,[18],0.332 µM (active)
same,Potency,[10],2.35 µM (active)
same,Potency,[11],0.662 µM (active)
same,Potency,[19],1.87 µM (active)
same,Potency,[12],0.935 µM (active)
CN(C)CCN1C(=O)c2cccc3cc(N)cc(c23)C1=O,Potency,[1],23.5 µM (active)
same,Potency,[2],14.8 µM (active)
same,Potency,[13],9.35 µM (active)
same,Potency,[14],16.6 µM (active)
same,Potency,[4],16.6 µM (active)
same,Potency,[5],23.5 µM (active)
same,Potency,[17],18.7 µM (active)
same,Potency,[8],14.8 µM (active)
same,Potency,[9],16.6 µM (active)
same,Potency,[20],14.8 µM (active)
same,Potency,[18],5.9 µM (active)
same,Potency,[10],20.9 µM (active)
same,Potency,[11],16.6 µM (active)
same,Potency,[19],16.6 µM (active)
COC[C@H](NC(=O)c1cnc(C)s1)C(=O)N[C@@H](COC)C(=O)N[C@@H](Cc1ccccc1)C(=O)[C@@]1(C)CO1,Potency,[1],0.0418 µM (active)
same,Potency,[13],0.0418 µM (active)
same,Potency,[3],0.148 µM (active)
same,Potency,[14],0.0662 µM (active)
same,Potency,[4],0.0372 µM (active)
same,Potency,[6],0.0526 µM (active)
same,Potency,[15],0.0372 µM (active)
same,Potency,[7],0.118 µM (active)
same,Potency,[16],0.372 µM (active)
same,Potency,[17],0.0743 µM (active)
same,Potency,[8],0.059 µM (active)
same,Potency,[9],0.0743 µM (active)
same,Potency,[20],0.0662 µM (active)
same,Potency,[18],1.05 µM (active)
same,Potency,[10],0.0833 µM (active)
same,Potency,[11],0.187 µM (active)
same,Potency,[19],0.187 µM (active)
same,Potency,[12],0.235 µM (active)
CCCCCCCCCCCC(CC1OC(=O)C1CCCCCC)OC(=O)C(CC(C)C)NC=O (configuration not stated),Potency,[1],inactive
same,Potency,[2],inactive
same,Potency,[14],26.4 µM (active)
same,Potency,[4],inactive
same,Potency,[5],inactive
same,Potency,[15],18.7 µM (active)
same,Potency,[7],inactive
same,Potency,[17],inactive
same,Potency,[20],7.43 µM (active)
same,Potency,[10],inactive
same,Potency,[11],4.69 µM (active)
same,Potency,[19],18.7 µM (active)
CCC(C(=O)O)C1CCC(C)C(C(C)C(O)C(C)C(=O)C(CC)C2OC3(C=CC(O)[C@@]4(CC[C@](C)(C5CC[C@@](O)(CC)C(C)O5)O4)O3)C(C)CC2C)O1 (some centres not stated),Potency,[1],5.26 µM (active)
same,Potency,[13],3.72 µM (active)
same,Potency,[3],4.69 µM (active)
same,Potency,[14],16.6 µM (active)
same,Potency,[4],0.833 µM (active)
same,Potency,[5],6.62 µM (active)
same,Potency,[15],0.372 µM (active)
same,Potency,[7],1.32 µM (active)
same,Potency,[16],2.64 µM (active)
same,Potency,[17],5.26 µM (active)
same,Potency,[8],3.32 µM (active)
same,Potency,[9],5.9 µM (active)
same,Potency,[18],1.32 µM (active)
same,Potency,[10],2.64 µM (active)
same,Potency,[11],4.69 µM (active)
same,Potency,[19],2.35 µM (active)
same,Potency,[12],1.87 µM (active)
